# Where a name gives a salt, the structure may show the parent alone.
# Test system: S. enterica typhimurium tolC KO
# Assay: growth AUC normalised to DMSO control (median) (fraction of control); higher = less growth inhibition, active = hit call of the paper
# Conditions: 20 µM;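 active = normalised median growth AUC below 0.1 of DMSO control; inactive = AUC 0.1 or higher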
# Summary of the method: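 For normalised area under the curve, growth curves were truncated at entry into stationary phase, integrated by the trapezoidal rule and divided against vehicle wells on the same plate. The curves came from strains passaged twice overnight without oxygen and then grown in mGAM in 96-well plates at a starting OD578 of 0.01. Each well held an approved-drug library compound at 20 μM with 1% DMSO, and OD578 was read hourly for 24 h in an anaerobic incubator. Values are medians of three biological replicates.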
# 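Further: active when median AUC fell below 0.1.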
row,Structure (SMILES),growth AUC normalised to DMSO control
1,Cc1scc2c1N(C(=O)CN1CCN(C)CC1)c1ccccc1NC2=O [Telenzepine dihydrochloride],0.999 (inactive)
2,CCCCN(CCCC)CCC(O)c1cc2c(Cl)cc(Cl)cc2c2cc(C(F)(F)F)ccc12 (stereo not given) [Halofantrine hydrochloride],1.01 (inactive)
3,CCN1CCCC1CNC(=O)c1cc(S(=O)(=O)CC)c(N)cc1OC (stereo not given) [Amisulpride],0.995 (inactive)
4,Clc1ccc(CCC(Cn2ccnc2)Sc2c(Cl)cccc2Cl)cc1 (stereo not given) [Butoconazole nitrate],0.999 (inactive)
5,CCn1nc(C(=O)O)c(=O)c2cc3c(cc21)OCO3 [Cinoxacin],0.0349 (active)
6,CCC1(c2ccccc2)NC(=O)N(C)C1=O (stereo not given) [Mephenytoin],1 (inactive)
7,CCCN(CCC)C(=O)C(CCC(=O)O)NC(=O)c1ccccc1 (stereo not given) [Proglumide],0.99 (inactive)
8,O=C1NCC2(CCN(CCc3ccccc3)CC2)O1 [Fenspiride hydrochloride],0.993 (inactive)
9,CC(c1cc2ccccc2s1)N(O)C(N)=O (stereo not given) [Zileuton],0.993 (inactive)
10,c1ccc2c(c1)CCCC2C1=NCCN1 (stereo not given) [Tetrahydrozoline hydrochloride],1 (inactive)
